According to PubChem BioAssay (NCI):
About 79,000 compounds went through this panel and 15% of them were active in at least one assay; those are over-represented in the sample as a whole. No stated cut-off is given here; in the data, active means growth inhibition above about 70%; inactive means the rest. Where a SMILES comes first, the peptide text is derived from it. Bridges are numbered along the chain shown (N, C = ends). The star is where a group is joined. Cbz = O=C(OCc1ccccc1)*; OBn = c1ccc(CO*)cc1

Columns and labels:
[1] = NCI Yeast Anticancer Drug Screen. Data for the rad50 strain (AID 155);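 further: 0% = growth of vehicle-only cultures of the same strain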; conditions: S. cerevisiae rad50 strain growth inhibition; at 50.0 µM; active compounds read high
How it was run: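 Cells are treated with compound, grown, and their growth is then scored against vehicle-only cultures of the same repair-deficient yeast strain.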

[2] = NCI Yeast Anticancer Drug Screen. Data for the mec2-1 strain (AID 157); conditions: S. cerevisiae mec2-1 strain, at 50.0 µM, active compounds read high
How it was run: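 Readout is yeast growth inhibition, normalised to vehicle-treated controls, in the mec2-1 strain exposed to compound.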

[3] = NCI Yeast Anticancer Drug Screen. Data for the sgs1 mgt1 strain (AID 161);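 further: 0% = growth of cultures given vehicle only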; conditions: S. cerevisiae sgs1 mgt1 strain, at 50.0 µM, active compounds read high
How it was run: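 Yeast cells carrying a defined DNA-repair defect were exposed to test compounds. Growth inhibition was measured relative to vehicle-treated controls.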

[4] = NCI Yeast Anticancer Drug Screen. Data for the cln2 rad14 strain (AID 165);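 further: 0% = growth equal to vehicle treated cultures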; conditions: S. cerevisiae cln2 rad14 strain, at 50.0 µM, active compounds read high
How it was run: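 Relative to vehicle controls, growth inhibition of compound-treated cln2 rad14 yeast was recorded.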

[5] = NCI Yeast Anticancer Drug Screen. Data for the bub3 strain (AID 167); conditions: S. cerevisiae bub3 mutant strain, at 50.0 µM, active compounds read high
How it was run: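 Part of a panel of yeast mutants defective in DNA damage repair or cell cycle regulation. Each strain is grown with compound, and inhibition is calculated relative to solvent-treated cultures.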

[6] = NCI Yeast Anticancer Drug Screen. Data for the mlh1 rad18 strain (AID 175); conditions: S. cerevisiae mlh1 rad18 strain growth inhibition; at 50.0 µM; active compounds read high
How it was run: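 Test agents were incubated with a yeast strain of defined genotype (DNA damage repair defect). Inhibition of growth was derived by comparison with vehicle-exposed cultures.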

Measured: growth inhibition

COc1ccc2c(c1)CCC1=C2CCC2=CC(=O)CC[C@@]21C
inactive: [1] 5.4% | [2] 16.6% | [3] 4.4% | [4] 2.5% | [5] 38% | [6] -12.1%

CCCC(=O)OC1=CC(=O)c2ccccc2C1=O
inactive: [1] 22.9% | [2] 16.6% | [3] 29.1% | [4] 26.5% | [5] -10.2% | [6] 6.3%

CCOP(=O)(OCC)/C(=C/NC(=S)c1cccnc1)C(=O)OC
inactive: [1] -11% | [2] -1% | [3] -13% | [4] -7.75% | [5] 17.6% | [6] -2.2%

Nc1c(S(=O)(=O)O)ccc2c1C(=O)c1ccccc1C2=O
inactive: [1] 27.9% | [2] 24.2% | [3] 34% | [4] 6.5% | [5] 49.1% | [6] 16.4%

Cc1ccc(NC(=O)/C(CC(=O)c2sc(Nc3ccccc3Cl)nc2C)=N\Nc2ccc([N+](=O)[O-])cc2[N+](=O)[O-])c(C)c1
inactive: [1] -1% | [2] 17.1% | [3] 4.25% | [4] -12.1% | [5] 4.55% | [6] -4.25%

COC(=O)c1ccc(-n2c(C)nc(=O)c(-c3ccccc3)c2C)cc1
inactive: [1] -6.85% | [2] -33.4% | [3] 12.4% | [4] 11.9% | [5] 0.95% | [6] 7.65%

Nc1ccnc(Sc2ncccc2[N+](=O)[O-])n1
inactive: [1] 1.2% | [2] -8.15% | [3] -5.75% | [4] -47.8% | [5] 7.8% | [6] 1.3%

Cc1ccc(S(=O)(=O)OCC23CCC(CC2)CC3)cc1
inactive: [1] -30% | [2] -9.85% | [3] -26.2% | [4] -3.5% | [5] 39.6% | [6] -1.2%

CCn1nnc2c(C(N)=O)ncn2c1=O
inactive: [1] 0.6% | [2] -38.7% | [3] -44.1% | [4] 14.1% | [5] -14.8% | [6] -16.6%

CCOC(=O)C(=CNc1cccc(N)n1)C(=O)OCC
inactive: [1] -3.35% | [2] -17.9% | [3] 28% | [4] -8.55% | [5] 20.4% | [6] 5.75%

CCN(CC)CCOc1ccc(Cc2nc3c([nH]2)c(=O)n(C)c(=O)n3C)cc1
inactive: [1] 21.6% | [2] 2.85% | [3] 14.2% | [4] 34.5% | [5] 5.1% | [6] 11.3%

Nc1nc(Nc2ccccc2)nc(SCc2ccccc2)n1
inactive: [1] 9.7% | [2] 5.45% | [3] -5.5% | [4] -33.5% | [5] 0.15% | [6] 13.7%

C/C(=N/S(=O)(=O)c1ccc(C)c(C)c1)OC(C)C
inactive: [1] 2.6% | [2] 6.9% | [3] 7.95% | [4] -55.1% | [5] 13.1% | [6] -1.2%

CCOC(=O)C(CCC(C)=O)C(=O)OCC
inactive: [1] -1.25% | [2] 12.8% | [3] -6.15% | [4] 24.6% | [5] 5.65% | [6] -19.1%

COC(=O)C1CCC(=O)NCCCCC(NC(=O)C(CC(=O)OCc2ccccc2)NC(=O)OCc2ccccc2)C(=O)N1 (stereo not drawn) (Cbz-Asp(OBn)-Lys-Glu-OMe; lactam 2-3; configuration not given here)
inactive: [1] -2% | [2] 3.95% | [3] 23.3% | [4] 11.8% | [5] 28.4% | [6] -23.7%

CCCCC(O)C(C)(C)C (stereo not given)
inactive: [1] 1.5% | [2] -8.65% | [3] 3.55% | [4] 6.55% | [5] 9.65% | [6] 7.2%

CNc1ccccc1C(=O)N/N=C/c1cccc([N+](=O)[O-])c1
inactive: [1] -0.9% | [2] 1.05% | [3] -39% | [4] -8.6% | [5] 32.5% | [6] -8.9%

Cc1ccc(S(=O)(=O)N/N=C2\CCC3(C)C(=CCC4C3CCC3(C)C(C(C)CCCC(C)C)CCC43)C2(C)C)cc1 (stereo not given)
inactive: [1] 0.45% | [2] -1.2% | [3] -11.2% | [4] 2.75% | [5] -7.95% | [6] -0.1%

CC(C)(CO)NO
inactive: [1] -13.7% | [2] -6.9% | [3] 3.05% | [4] -0.4% | [5] -14.3% | [6] -5.7%

Nc1c(Br)cc(Br)c2c1CCC2
inactive: [1] 10.6% | [2] 5.9% | [3] 10.6% | [4] 1.4% | [5] 8.8% | [6] 15.8%
